Test results reported in the supplement of paper PMC6555819.

Tests used:
Assay in all cases: PBM binding z-score (relative to random genomic background probes); higher = stronger binding; sequences stand for … in GC…GCGATTGACAGCGTAGAATGAAGG
[1] = tested on: FXR:RXRa (NR concentration 270 nM, RXRa partner concentration 90 nM)
Procedure, shortened: (§1)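 Custom Agilent 4×180K protein-binding microarrays carried double-stranded probes, each with a 34-nt variable region. These regions held direct-repeat seeds, single-nucleotide variants, half-site ablations and random human genomic background sequences. Ligand-free nuclear receptor dimers were incubated on the arrays for 1 h, antibodies against each partner (one per run) detected binding, and scanned fluorescence was regression-normalized. Binding z-scores take the random background probes as reference.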

[2] = tested on: LXRa:RXRa (NR concentration 270 nM, RXRa partner concentration 90 nM)
Procedure, shortened: as §1

[3] = tested on: LXRa homodimer (NR concentration 270 nM)
Procedure, shortened: as §1

[4] = tested on: LXRb:RXRa (NR concentration 270 nM, RXRa partner concentration 90 nM)
Procedure, shortened: as §1

[5] = tested on: LXRb homodimer (NR concentration 270 nM)
Procedure, shortened: as §1

[6] = tested on: PPARa:RXRa (NR concentration 270 nM, RXRa partner concentration 90 nM)
Procedure, shortened: as §1

[7] = tested on: PPARg:RXRa (NR concentration 180 nM, RXRa partner concentration 90 nM)
Procedure, shortened: as §1

[8] = tested on: PPARg:RXRa 270nM:90nM, anti-RXR (NR concentration 270 nM, RXRa partner concentration 90 nM)
Procedure, shortened: as §1

[9] = tested on: PPARg:RXRa 30nM:10nM, anti-RXR (NR concentration 30 nM, RXRa partner concentration 10 nM)
Procedure, shortened: as §1

[10] = tested on: PPARg:RXRa 90nM:30nM, anti-RXR (NR concentration 90 nM, RXRa partner concentration 30 nM)
Procedure, shortened: as §1

[11] = tested on: PPARg:RXRa DBDmut IVT, anti-RXR (DBD mutation: RXRa K156A/R161A, NR concentration 270 nM, RXRa partner concentration 90 nM)
Procedure, shortened: as §1

[12] = tested on: PPARg:RXRa IVT, anti-PPARg (NR concentration 270 nM, RXRa partner concentration 90 nM)
Procedure, shortened: as §1

[13] = tested on: PPARg DBDmut:RXRa IVT, anti-PPARg (DBD mutation: PPARg1 K132A/R137A, NR concentration 270 nM, RXRa partner concentration 90 nM)
Procedure, shortened: as §1

[14] = tested on: PPARg DBDmut IVT, anti-PPARg (DBD mutation: PPARg1 K132A/R137A, NR concentration 270 nM)
Procedure, shortened: as §1

[15] = tested on: PPARg homodimer (NR concentration 180 nM)
Procedure, shortened: as §1

[16] = tested on: PXR:RXRa (NR concentration 270 nM, RXRa partner concentration 90 nM)
Procedure, shortened: as §1

[17] = tested on: PXR homodimer (NR concentration 270 nM)
Procedure, shortened: as §1

[18] = tested on: RARa:RXR (NR concentration 270 nM, RXRa partner concentration 90 nM)
Procedure, shortened: as §1

[19] = tested on: RARa homodimer (NR concentration 270 nM)
Procedure, shortened: as §1

[20] = tested on: RARb:RXRa (NR concentration 270 nM, RXRa partner concentration 90 nM)
Procedure, shortened: as §1

Sequence	PBM binding z-score [1]	PBM binding z-score [2]	PBM binding z-score [3]	PBM binding z-score [4]	PBM binding z-score [5]	PBM binding z-score [6]	PBM binding z-score [7]	PBM binding z-score [8]	PBM binding z-score [9]	PBM binding z-score [10]	PBM binding z-score [11]	PBM binding z-score [12]	PBM binding z-score [13]	PBM binding z-score [14]	PBM binding z-score [15]	PBM binding z-score [16]	PBM binding z-score [17]	PBM binding z-score [18]	PBM binding z-score [19]	PBM binding z-score [20]
GTACCCAGGTGAATAGGTCGTTGATGAGTAGGCG	0.381	0.343	-0.131	0.285	-0.0749	1.59	1.34	1.25	0.309	0.972	1.26	2.42	-0.166	-0.407	0.786	0.279	0.138	1.08	0.238	0.908
CCTATTTGTTGACCATAAGGGCAACCGAAGCTCG	0.863	0.511	0.84	0.696	1.12	0.847	0.437	0.529	0.245	0.342	0.427	0.84	0.694	0.679	1.94	1.09	0.998	1.35	1.45	1.72
ATCTAAAGGTCGTGAGGTGAGTATACAGAAAGGC	5.84	5.04	1.01	3.73	1.12	5.2	4.73	4.73	2.02	3.72	1.12	2.89	1.3	1.74	2.21	3.4	0.645	4.46	1.13	4.15
TCTTGTGGATCAATAGAGGTTAAGAAAGTGCGCT	0.938	3.27	0.355	1.91	0.376	1.63	-0.178	1.51	2.31	1.64	1.7	0.901	0.673	0.819	0.64	2.88	0.306	1.69	0.244	0.915
CCTACTGGGCCAAAGCTCATTGATTCCAATGCTC	-0.596	-0.522	-0.451	-0.576	-0.796	1.48	2.63	4.26	2.45	3.85	4.44	3.69	-0.419	-0.625	-0.0929	-0.568	-0.291	-0.318	-0.841	-0.251
TCGAGTAGGTTACCATTGGGGCATTCAGCTTTCT	0.101	1.68	-0.373	0.964	-0.492	0.792	0.0586	1.23	0.995	1.17	3.26	2.88	-0.0492	-0.763	-0.00669	0.0838	-0.677	0.409	-0.577	0.817
AGAACGAGGGCGCGCTGAGTTGATAGCAGAGTAG	-0.365	-0.482	-0.786	-0.508	-1.21	0.138	0.362	-0.296	-0.293	-0.308	1.09	0.807	-0.354	-0.835	-0.746	0.224	-0.402	-0.0213	-1.26	0.529
CGTCAAAGTTCAACTAGGGTAACGTAAAGCACGC	7.53	6.47	4.77	4.43	2.39	5.32	5.78	5.97	2.98	5.07	1.68	3.83	0.643	0.081	3.72	5.46	6.56	4.56	1.44	5.37
GCTGCTAGGTCAACTGATGGTCAGCGAAAGCTCG	4.13	3.2	0.141	2.07	-0.112	3.84	2.73	3.35	0.723	2.31	4.56	4.1	0.329	-0.0247	1.64	1.7	-0.425	2.98	0.244	4.37
TCTTGTAGATCAAGCAGCTTAAGAAAGCCTGAGT	-0.352	-0.169	-0.373	-0.0264	-0.791	0.29	-0.61	1.03	2.17	1.5	1.1	0.213	-0.268	-0.032	0.0501	-0.0224	-0.129	-0.209	-0.515	-0.253
AGTCACAGTTCATCTAGGTAACGTAAGATATGCT	2.21	2.57	1.29	1.54	0.388	2.11	1.85	1.88	0.525	1.04	0.901	2.75	1.15	1.19	0.64	2.32	1.87	1.44	0.582	2.74
AGAACGAGGGCACCCTGAGTTGATAGCAGAGTAG	0.236	0.52	-0.169	-0.0951	-0.924	1.6	1.55	1.27	0.134	0.693	3.24	2.84	0.579	-0.333	0.0786	1.29	0.283	0.732	-0.996	2.16
TGTAGCAGGCCAGAGGGTCACTCAAGAGGTACGG	0.921	0.677	-0.568	0.665	-1.21	2.15	1.51	2.46	0.493	1.83	-1.03	1.1	-0.559	-0.849	0.876	1.39	-0.159	2.51	-0.395	2.35
ATCTCTAGGTAAGACTCAGGTCAGTGAAGAACGC	0.852	0.72	0.909	0.721	0.721	1.03	0.296	0.86	0.135	0.413	1.9	1.67	0.483	1.13	1.65	0.724	0.764	0.911	0.98	1.62
CCTGCTAGGTCATGGTCCGCTAATCTACAGTATG	3.61	2.3	0.0178	1.67	-0.223	3.46	2.34	2.78	0.499	1.74	4.12	3.6	-0.11	-0.235	0.575	1.29	-0.433	2.09	-0.439	3.88
AGAATGAGGCTATTAAGATCAGGGAATTGCGGTC	-0.289	-0.438	-0.31	-0.728	-0.68	-0.226	0.441	-0.417	-0.0887	-0.313	0.775	0.484	0.528	-0.351	-0.817	-0.436	-0.252	-0.197	-0.295	0.119
TCATATATGTAAATGCTAGGTGAAAGTCCGATCT	0.494	0.5	0.273	0.561	0.139	0.627	0.741	1.86	3.23	2.59	2.12	0.736	1.47	0.87	-0.136	0.601	0.0676	0.644	0.525	0.329
TCTGCTAGGTTAACGATGGTCAGCTAATCTGCTA	-1.53	0.817	-0.894	-0.156	-0.756	0.393	-0.117	0.909	1.45	1.06	2.11	1.89	-0.412	-0.772	-1.29	-0.232	-0.501	0.0866	-0.99	1.15
ACAGACAGGAGATGAAGGTAACTCAGGCTATCAT	0.323	0.193	0.173	0.229	0.489	0.00739	0.816	0.278	0.594	0.135	-0.00945	-0.0699	1.32	0.405	0.572	0.128	0.841	0.204	0.797	0.539
ACTATTAGTTAAGACGAGGGCAACCGATAGGTTG	0.44	0.122	0.165	0.211	0.232	0.271	0.646	-0.109	-0.17	-0.186	-0.356	0.422	0.81	0.924	0.44	0.642	0.645	0.641	1.02	0.967
TATACAGGGTCAAAGGCCAGAGCACGAATGTCGA	6.57	6.15	1.83	4.68	2.53	5.83	7.89	7.51	5.16	7.77	2.75	4.99	1.39	1.27	1.83	4.17	0.0861	5.31	0.94	4.36
TCTTGTAAATCAAAGGTTAAGAAAGCCGAAGCCT	1.34	2.53	0.811	1.94	0.621	3.08	3.23	5.39	4.93	5.88	1.48	1.25	0.212	0.506	1.05	1.42	-0.311	2.32	0.632	1.87
CCTAGCAGGCCAGTGTCACTCAAGCATTTCGCTT	-0.361	-0.253	-0.614	-0.187	-0.597	-0.0659	-0.338	-0.0615	-0.773	-0.752	1.35	0.117	-1.21	-1.52	-0.723	-0.407	-0.826	-0.184	-0.658	0.286
CGCCAAAGTTCAAGGTAACGTAACAGAAAGCAGC	6.49	5.62	3.2	3.55	0.961	5.17	4	4.83	1.8	3.27	0.89	1.7	0.701	0.562	1.95	4.18	2.34	3.4	1.12	5.28
CCTAGTTGGTCATGGTCACACACGCTATAGGTAC	-0.0474	0.0849	0.431	0.71	0.175	0.348	1.04	0.761	0.167	0.467	1.53	1.72	0.378	0.935	0.845	0.223	0.732	0.207	1.39	1.46
CGTCCAAGGTCAGCAGGTCAGTGTAAGCGACGTG	5.5	4.05	0.506	3.05	-0.03	4.91	4.14	4.68	1.12	3.01	2.97	3.67	-0.32	-0.582	2.97	3.74	0.447	5.09	1.36	5.35
